The list is not random: actives were taken first. Their share in the collection is about 6.5%.
Lassa entry inh: inhibitors of Lassa virus binding or cell entry | Lassa virus pseudotype entry inhibition, cell reporter | actives 1.2% (n = 300,000) | Potency, µM (series often up to 37.9 µM), for inactives: top-dose activity change, negative = inhibition, actives largely listed as inhibitors; calls by dose curve; tested in HEK293 cells; note: potency is the fitted concentration of half-maximal effect; nearly all actives have a fitted effect of over 50% in size
Marburg entry inh: blocks Marburg virus binding to or entry into cells. Marburg virus pseudotyped entry inhibition, cell reporter. Potency, µM (top dose mostly 37.8 µM), inactives show at the highest dose activity change, negative = inhibition, most hits filed as inhibitors. actives 1.8% (n = 300,000); calls by dose curve; tested in HEK293 cells; note: potency is the fitted concentration of half-maximal effect
HCMV antiviral: inhibitors of human cytomegalovirus; HFF cells, HCMV-luciferase reporter, 72 h; active compounds read low; actives 4.5% (n = 410,000); AID 1259415; activity change, negative = inhibition, % at 57.5 µM; in the data active = activity change below about -60%; inconclusive = no clear call, values can overlap the other calls; inactive = above about -39%
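Human foreskin fibroblasts infected with luciferase-reporter HCMV at MOI 1 PFU/cell, compounds at two doses. Luciferase measured 72 h post infection; normalized to buffer-only basal and Salinomycin (10uM) controls.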
Vaccinia mCherry: inhibitors of vaccinia virus infection (mCherry reporter signal); actives 0.63% (n = 310,000); AID 720579; Potency, µM (series often up to 36.5 µM), inactives show at the highest dose activity change, negative = inhibition, most hits filed as inhibitors; Vaccinia virus mCherry reporter infection, fluorescence; calls by dose curve; tested in A549 cells; note: potency is the fitted concentration of half-maximal effect; nearly all actives have a fitted effect of over 35% in size
Vaccinia Venus: vaccinia inhibition (Venus reporter); Vaccinia virus Venus reporter expression, fluorescence; Potency, µM (top dose mostly 36.5 µM), without a hit: top-dose activity change, negative = inhibition, usual class: inhibitors; actives 0.46% (n = 330,000); calls by dose curve; tested in A549 cells; note: potency is the fitted concentration of half-maximal effect; nearly all actives have a fitted effect of over 30% in size
FMDV antiviral: blocks foot and mouth disease virus | FMDV antiviral cell-based qHTS | Potency, µM (doses to about 57.9 µM), for inactives: top-dose activity change, negative = inhibition, usual class: inhibitors | actives 1.2% (n = 410,000); calls by dose curve; tested in HEK293T cells; note: read-out not given here; potency is the fitted concentration of half-maximal effect; nearly all actives have a fitted effect of over 45% in size
* marks the source's active call; other numbers are inactive results; [ ] = remark or other dose. % is set by controls: 0 for no effect and ±100 for the full control effect.

What do the screens show for `COC(=O)C1=CN(Cc2cccs2)C=C(C(=O)OC)C1c1cccc(O)c1`?
Lassa entry inh: 7.1µM*; Marburg entry inh: 2%[46.1 µM]; HCMV antiviral: -17; Vaccinia mCherry: -2%; Vaccinia Venus: 5%; FMDV antiviral: -11%

Results for O=C1CC(c2ccc(F)cc2)Cc2nc(N3CCN(c4ccccc4)CC3)ncc21 (configuration not stated) ?
Lassa entry inh: -1%; Marburg entry inh: 15%; HCMV antiviral: -1; Vaccinia Venus: -15%; FMDV antiviral: inconclusive

Results for Cc1cnc(C)c(-c2ccc(F)c3c2OC(CNC(=O)Cc2c(F)cccc2F)C3)n1 (configuration not stated) ?
Vaccinia mCherry: -14%; Vaccinia Venus: -1%; FMDV antiviral: -16%

How did Cc1cc(O)c(C(=O)/C=C/c2ccccc2)c(=O)o1 do in these assays?
Lassa entry inh: -12%; Marburg entry inh: -21%; HCMV antiviral: -92*; Vaccinia mCherry: 1%; Vaccinia Venus: 30%; FMDV antiviral: 11µM*

What do the screens show for `COc1ccc(C(=O)Nc2nnc(-c3cccs3)s2)cc1`?
Lassa entry inh: inconclusive; Marburg entry inh: 3.2µM*; HCMV antiviral: 20; Vaccinia mCherry: -29%; Vaccinia Venus: -18%; FMDV antiviral: 22%

How did Cc1nn(Cc2ccccc2)c2c1C(c1cccc(Cl)c1)C(C#N)=C(N)O2 (configuration not stated) do in these assays?
Lassa entry inh: -25%; Marburg entry inh: inconclusive; HCMV antiviral: -60*; Vaccinia Venus: -10%; FMDV antiviral: inconclusive

Results for CCCc1nc2c(C)cc(Br)cn2c1Cc1ccccc1OC ?
HCMV antiviral: 16

How did CCOC(=O)N1CCN(c2ccc(S(=O)(=O)N(Cc3ccccc3)Cc3ccccc3)cn2)CC1 do in these assays?
Lassa entry inh: -26%; Marburg entry inh: inconclusive; HCMV antiviral: -90*; Vaccinia Venus: -10%; FMDV antiviral: inconclusive

How did CCOC(=O)c1[nH]c(C)c(CCC(=O)Nc2ccc(N(CC)CC)cc2C)c1C do in these assays?
Lassa entry inh: inconclusive; HCMV antiviral: -12; Vaccinia mCherry: -9%; Vaccinia Venus: -6%; FMDV antiviral: -19%

How did CC(=O)Nc1cccc(NC(=S)Nc2cccc(Cl)c2C)c1 do in these assays?
HCMV antiviral: 41; Vaccinia mCherry: -5%; Vaccinia Venus: -18%; FMDV antiviral: 20%

How did O=C(Nc1nnc(C2=COCCO2)o1)c1ccc(S(=O)(=O)N2CCCC2)cc1 do in these assays?
Lassa entry inh: 2%[46.1 µM]; Marburg entry inh: 3%[46.1 µM]; HCMV antiviral: inconclusive; Vaccinia mCherry: -3%; Vaccinia Venus: -6%; FMDV antiviral: -14%

How did Cc1cccc(NC(=O)c2ccc([N+](=O)[O-])o2)n1 do in these assays?
Lassa entry inh: -16%; Marburg entry inh: inconclusive; HCMV antiviral: inconclusive; Vaccinia mCherry: -9%; Vaccinia Venus: -27%; FMDV antiviral: -24%

Results for Nc1nc(CN2CCCCCC2)nc(Nc2ccc(F)cc2)n1 ?
Lassa entry inh: 8%; Marburg entry inh: 4%[46.1 µM]; HCMV antiviral: 10; Vaccinia mCherry: -8%; Vaccinia Venus: 0%; FMDV antiviral: -6%

How did O=C1N(Cc2cccc(Cl)c2)C[C@@H]2C[C@@H](c3cccn3-c3nccs3)N3CCC[C@@]123 do in these assays?
Lassa entry inh: inconclusive; Marburg entry inh: 11µM*; HCMV antiviral: -20; Vaccinia mCherry: inconclusive; Vaccinia Venus: 11%; FMDV antiviral: inconclusive

Results for COc1ccccc1OCC(=O)N(Cc1cccs1)C1CCS(=O)(=O)C1 (configuration not stated) ?
Lassa entry inh: -19%[46.1 µM]; Marburg entry inh: -3%[46.1 µM]; HCMV antiviral: 5; Vaccinia mCherry: -2%; Vaccinia Venus: -6%; FMDV antiviral: 3%

What do the screens show for `Cc1cccc(NC(=O)c2ccccc2C(=O)Nc2cccc(C)c2)c1`?
Lassa entry inh: 0%; Marburg entry inh: inconclusive; HCMV antiviral: -38; Vaccinia mCherry: -11%; Vaccinia Venus: -4%; FMDV antiviral: 24%

How did CCc1ccc(Oc2nccc(-c3c(-c4ccc(F)cc4)ncn3C3CCNCC3)n2)cc1 do in these assays?
Lassa entry inh: 11µM*

What do the screens show for `Clc1cccc(Nc2ncnc3ccc(Br)cc23)c1`?
Lassa entry inh: -24%; Marburg entry inh: inconclusive; HCMV antiviral: -62*; Vaccinia mCherry: -10%; Vaccinia Venus: inconclusive

How did Cc1ccc(NC(=O)/C(=C/c2cccc([N+](=O)[O-])c2)NC(=O)C2CCCCC2)c(C)c1 do in these assays?
Lassa entry inh: inconclusive; Marburg entry inh: inconclusive; HCMV antiviral: -96*; Vaccinia mCherry: inconclusive; Vaccinia Venus: -5%

Results for Nc1nnc(SCc2ccc(F)cc2)s1 ?
Lassa entry inh: inconclusive; Marburg entry inh: 11%; HCMV antiviral: -14; FMDV antiviral: 26%

Results for CCCCOc1ccc(C2=NC(c3ccncc3)=Nc3ccc(Br)cc3N2)cc1 ?
Lassa entry inh: -2%[46.1 µM]; Marburg entry inh: -18%[46.1 µM]; HCMV antiviral: -7; Vaccinia mCherry: -8%; Vaccinia Venus: -10%; FMDV antiviral: -4%

Results for CCc1nc(N2CCCCC2C)c2oc3ccccc3c2n1 (configuration not stated) ?
Lassa entry inh: inconclusive; Marburg entry inh: 18µM*; HCMV antiviral: -26; FMDV antiviral: inconclusive

What do the screens show for `CC1(C)COCN1S(=O)(=O)c1ccc(C(=O)Nc2nnc(-c3ccc(Cl)s3)o2)cc1`?
Lassa entry inh: inconclusive; Marburg entry inh: 6.3µM*; Vaccinia mCherry: inconclusive; Vaccinia Venus: inconclusive; FMDV antiviral: inconclusive

Results for COc1ccc(C(=O)NCc2nc(-c3ccccc3NC(=O)c3cc(C)oc3C)oc2C)cc1F ?
Vaccinia mCherry: -11%; Vaccinia Venus: -8%; FMDV antiviral: 3%

Results for O=C(C1=NC2=C(CCCC2)CC1)C1CCCCN1 (configuration not stated) ?
Marburg entry inh: 3%[46.1 µM]

Results for CCc1ccc(NC(=O)CCCOc2cc(=O)n(C)c3ccccc23)cc1 ?
HCMV antiviral: -98*; Vaccinia mCherry: inconclusive; Vaccinia Venus: -25%; FMDV antiviral: 1%

Results for CCOc1ccc(-c2c(C(=O)N/N=C/c3cccc(Br)c3)nnn2-c2nonc2N)cc1 ?
HCMV antiviral: -63*; FMDV antiviral: -21%

What do the screens show for `COC(=O)c1ccc(N2C(=O)Cc3cc(OC)c(OC)cc3C2c2ccc(F)cc2)cc1` (configuration not stated)?
Lassa entry inh: -26%[46.1 µM]; Marburg entry inh: -12%[46.1 µM]; HCMV antiviral: 12; Vaccinia mCherry: 3%; Vaccinia Venus: 10%; FMDV antiviral: -4%

Results for Cc1ccc(C(=O)Nc2ccccc2SCC2CSc3nc4ccccc4c(=O)n32)cc1 (configuration not stated) ?
Lassa entry inh: 7.1µM*; Marburg entry inh: 3.2µM*; HCMV antiviral: -85*; Vaccinia Venus: -11%; FMDV antiviral: -13%

Results for O=C(Nc1ccc(Cl)cc1)c1cc(S(=O)(=O)NC2CCCCCC2)ccc1F ?
Lassa entry inh: inconclusive; HCMV antiviral: -67*; Vaccinia mCherry: inconclusive; Vaccinia Venus: inconclusive; FMDV antiviral: 1%

What do the screens show for `Cc1cccc(CC(C)NC(=O)CCc2nnc(-c3ccccc3)o2)n1` (configuration not stated)?
HCMV antiviral: 20; FMDV antiviral: 21%

Screening results (PubChem)
